Compounds with a hit are over-represented: about 19% of the library has one in this group of screens.
CHX counter = counter-screen for Shiga toxin inhibitors: cycloheximide protein synthesis inhibition | cell reporter, cycloheximide protein synthesis inhibition counterscreen | max response, % | 300,000 compounds, 12% hits | AID 2314; in the data active = max response mostly above about 13%, no sharp cut-off; inactive = mostly below about 14%; note: read at 38.3 µM for the half of the compounds with a filed dose; 0% is about no effect
Shiga inhibitor = Shiga toxin inhibition; AID 2315; Vero cells, Shiga toxin protein synthesis inhibition reporter; 290,000 compounds, 9.2% hits; inhibition, % at 38.7 µM; in the data active = inhibition mostly above about 28%, no sharp cut-off; inactive = mostly below about 43%; note: 0% is about no effect
AMA1 RON2 block = AMA1-RON2 (P. falciparum) interaction inhibition. AlphaScreen AMA1-biotinylated RON2 peptide binding. Potency, µM (doses to about 58.2 µM), inactives show at the top dose activity change, negative = inhibition, usual class: inhibitors. 360,000 compounds, 0.2% hits;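 note: potency is the fitted concentration of half-maximal effect; 0% = vehicle wells and -100% = peptide control; nearly all actives have a fitted effect of over 45% in size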
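AMA1 (3D7) with his tag at 25 nM final met compounds first, then biotinylated RON2 peptide at 25 nM; detection used donor plus acceptor beads, 10 µg/mL apiece, read by AlphaScreen after 30 min at room temperature.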
SARS PLP yeast = inhibitors of SARS-CoV papain-like protease in yeast | 330,000 compounds, 0.19% hits | S. cerevisiae expressing SARS-CoV PLpro, growth rescue | Potency, µM (doses to about 32.9 µM), for the others: top-dose activity, positive = growth rescue, actives largely listed as activators; calls by dose curve; note: potency is the fitted concentration of half-maximal effect; 0% is about no effect; nearly all actives have a fitted effect of over 55% in size
Pf growth 96h = inhibits malaria parasite growth, 96 h | P. falciparum luciferase reporter growth, 96 h | Potency, µM (titrated, usually from 28.7 µM), without a hit: top-dose activity change, negative = inhibition, actives largely listed as inhibitors | 320,000 compounds, 6.9% hits | AID 504834; note: potency is the fitted concentration of half-maximal effect; % is set by controls: 0 for no effect and ±100 for the full control effect
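Delayed-death screen, second-generation endpoint: infected erythrocytes, 2% hematocrit, 0.05% parasitemia final; 96 hours at 37 C, 5% CO2; luciferase detection reagent; luminescence decrease equals reduced growth.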
Pf growth 48h = inhibits P. falciparum growth in the first generation, 48 h; P. falciparum luciferase growth in erythrocytes, 48 h; Potency, µM (series often up to 28.7 µM), for the others: at the highest dose activity change, negative = inhibition, hits mostly inhibitors; 310,000 compounds, 5.9% hits; AID 504832; note: potency is the fitted concentration of half-maximal effect; % is set by controls: 0 for no effect and ±100 for the full control effect
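Luciferase-expressing P. falciparum in infected erythrocytes (2% hematocrit, 0.1% parasitemia final) in RPMI 1640/0.5% Albumax were exposed to compound for 48 hours at 37 C, 5% CO2; growth read as luminescence.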
Active calls of the source: *; ? = inconclusive; . = not tested or not shown; + = active, no number; [ ] = remark or other dose. Unless noted, calls come from the whole dose curve; as a rule, active = well fitted curve in the direction sought with a large enough effect; inconclusive = small, poorly fitted or top-dose-only effect, or another doubt; inactive = no such curve, though single readings can be large; an effect the other way counts as inactive or inconclusive.

SMILES | CHX counter | Shiga inhibitor | AMA1 RON2 block | SARS PLP yeast | Pf growth 96h | Pf growth 48h
Cc1cc(C)c(-c2csc(NC(=O)C3=NN(c4ccccc4)C(=O)CC3)n2)c(C)c1 | 3.0 | -11.7 | 22.8% | 6.6% | 9.28µM* | ?
Cc1cc(C(=O)CC#N)c(C)n1-c1ccc(OC(F)F)cc1 | 1.8 | 10.1 | -5.3% | -2.5% | 13.1µM* | ?
O=C1NCC2=C1C(c1ccc(Br)cc1)Nc1ccccc1N2 (stereo not drawn) | 21.9* | 77.4* | 12.8% | -2.4% | -3.0% | 19.6%
CC(=O)Nc1ccc(S(=O)(=O)NC2=C(N3CCN(Cc4ccccc4)CC3)C(=O)c3ccccc3C2=O)cc1 | 9.9 | 18.6 | ? | 3.2% | 1.17µM* | .
C=CCc1cccc(CNc2nc3ccccc3n2C)c1O | 12.1 | 40.7 | 17.7% | 1.1% | ? | ?
O=C(O)c1[nH]c2ccccc2c1-c1ccccc1 | 12.7 | -7.0 | 15.5% | 6.5% | 10.1% | .
COC(=O)c1cc(NC(=O)c2ccc(-c3ccccc3)cc2)ccc1Cl | -1.4 | 15.2 | 3.3% | -20.9% | -10.1% | -2.2%
Cc1oc2c(c1C(=O)N1CCC(C)CC1)C(=O)c1ccccc1C2=O | 0.6 | 16.3 | -5.9% | 4.7% | 0.0928µM* | 0.233µM*
COc1ccc(C(C)=O)cc1CSc1nc2ccccc2c(=O)n1-c1ccccc1 | -3.9 | 7.9 | -1.2%[2.32 µM] | -6.9% | ? | -28.5%
CC(=O)c1cccc(NC(=O)c2cc(-c3ccco3)on2)c1 | 35.2* | 96.9* | 4.9% | -8.6% | -24.2% | 209.3%
Cc1cc(C(F)(F)F)n2ncc(-c3ccc(F)cc3)c2n1 | 6.4 | 2.0 | 3.0% | -10.0% | 4.4% | .
COc1ccc(C2=COc3ccccc3C(=O)N2)cc1 | 21.1* | 55.6* | 6.6% | -6.6% | 6.8% | 8.6%
Cc1ccc(/C=N/n2cnc3sc4c(c3c2=O)CCCC4)o1 | 1.6 | 19.8 | -5.5% | 2.6% | -1.8% | 46.7%
CCc1nc2c(c(=O)c3ccccc3n2C)c(=O)n1CCc1ccc(OC)cc1 | -3.8 | -10.9 | . | -17.5% | ? | -7.4%
Nc1nc2n(n1)C(=O)CC(c1ccccc1)N2 (stereo not drawn) | -2.5 | -12.0 | 12.0% | 0.5% | 9.28µM* | 15.8%
CC(C)CNC(=O)COc1ccc(Sc2ccc(OCC(=O)NCC(C)C)cc2)cc1 | -3.7 | -11.6 | 12.7% | -14.7% | ? | ?
C(=C\c1ccc(/C=C/c2ccccc2)nn1)/c1ccccc1 | 2.2 | -2.3 | . | -3.0% | -2.4% | 3.2%
O=C(CN1C(=O)NC2(CCCc3ccccc32)C1=O)NCc1ccc(Cl)cc1Cl (stereo not drawn) | -2.6 | -7.0 | 3.4% | -2.9% | -8.0% | -17.3%
CC(=O)Nc1ccc(C#Cc2ccc(NC(C)=O)cc2)cc1 | 33.6* | 67.8* | -0.4% | -0.4% | 72.1% | 47.0%
COc1ccccc1NC(=O)CNC(c1ccccc1)c1ccccc1 | 7.0 | 1.7 | -6.3% | -4.8% | ? | ?
COc1ccccc1/C=N/OC(=O)c1ccc(C)cc1 | 11.3* | 15.7 | 2.9% | -3.7% | 20.6% | 0.0%
c1ccc2c(-c3nc(C4CCCCC4)no3)cc(-c3ccncc3)nc2c1 | -1.1 | 12.2 | 0.9% | -3.8% | ? | 2.62µM*
COCCCn1c(-c2ccc(OC)cc2)cc(C(=O)NC2CCCCCCC2)c1C | -2.9 | -13.5 | -28.2% | -42.5% | 14.7µM* | 13.1µM*
Cc1cc(C)n(C(C)CNC(=O)c2ccc3c(c2)OCO3)n1 (stereo not drawn) | 4.1 | 11.2 | -14.1% | 12.8% | -20.1% | 17.8%
CC(=O)N1CCc2cc(S(=O)(=O)NCCC(=O)Nc3ccc4c(c3)OCCO4)ccc21 | 29.9* | 65.9 | -22.4% | -1.2% | ? | 56.6%
SMILES | CHX counter | Shiga inhibitor | AMA1 RON2 block | SARS PLP yeast | Pf growth 96h | Pf growth 48h
O=C(O)c1c(-c2ccccc2)oc2ccc(O)cc12 | 1.8 | -9.5 | -2.8% | 0.5% | -5.6% | -2.1%
C=CCNc1nc(Cl)nc(Nc2cc(Cl)ccc2OC)n1 | -3.1 | -11.4 | -8.4% | 6.1% | -9.8% | -3.7%
O=C1CCCN1c1nccs1 | -3.3 | 0.3 | -6.8% | 1.7% | 6.2% | 7.0%
CC(=O)Nc1ccc(-c2ccc(NC(C)=O)cc2)cc1 | 32.6* | 60.0* | -7.2% | 0.5% | 5.9% | 1.9%
N#CCCN(C(=O)c1ccc2c(=O)n3c(nc2c1)CCCCC3)c1ccccc1 | -3.5 | -9.2 | -12.2% | -1.8% | 18.3% | -18.3%
O=C(Nc1ccc2[nH]c3c(c2c1)CCCC3)c1ccco1 | 13.7* | 42.0* | -1.8% | 0.8% | ? | 3.7µM*
COc1ccc(S(=O)(=O)NNC(N)=S)cc1 | -2.1 | 2.6 | 63.0% | 2.3% | 24.5% | 22.2%
CCOc1ccc(C(C)NC(=O)c2ccccc2OCc2c(C)noc2C)cc1OCC (stereo not drawn) | -1.5 | 16.3 | -2.2% | -1.7% | 6.57µM* | ?
COC(=O)Cn1c(C(=O)N2CCCC2)cc2c1C[C@H]1CN(C(=O)c3ccccc3)[C@@](Cc3ccc(F)cc3)(C(=O)OC)[C@@H]21 | -2.2 | -10.1 | -3.0% | 15.9% | 8.28µM* | 5.22µM*
CC(=O)Nc1ccc(S(=O)(=O)N2CCC(C(=O)Nc3nccs3)CC2)cc1 | 0.2 | 11.2 | -1.2% | 6.1% | ? | -3.8%
CN1CCC(n2[nH]c(-c3ccccc3)c(Cc3ccccc3)c2=O)CC1 | . | . | -6.6% | . | . | .
Cc1nnsc1NC(=O)OCc1ccc(C(C)(C)C)cc1 | -2.2 | 13.4 | -0.1% | -2.4% | 48.3% | 30.5%
CC1=C(C(=O)Nc2ccccc2C(=O)NCCCOC(C)C)SCCO1 | -1.1 | -10.6 | 8.4% | 0.5% | 4.15µM* | 0.5%
COc1ccc(NS(=O)(=O)c2cc(NC(=O)c3cnccn3)ccc2OC)cc1Br | -1.0 | -7.8 | -7.4% | 0.5% | -21.1% | -19.0%
CC(C)OC(=O)c1ccc(NC(=O)CSc2nc3ncccc3[nH]2)cc1 | 22.9* | 46.0* | 25.8% | -0.3% | ? | -28.5%
c1ccc(-c2nnc(-c3ccccc3)o2)cc1 | 30.7* | 85.5* | 7.6% | -0.4% | 143.7% | 234.3%
CCCN1CCN(C(c2cc3cc(OCC)ccc3[nH]c2=O)c2nnnn2C2CCCCC2)CC1 (stereo not drawn) | -3.4 | -16.4 | -0.7% | 0.2% | 52.3% | ?
CCCCNC(=O)Nc1c(C(=O)OCC)[nH]c2ccccc12 | -1.0 | 9.8 | 1.4% | 9.5% | 8.28µM* | 5.9%
CCOc1ccc2nc(NC(=O)Nc3cccs3)sc2c1 | 62.7* | 71.8* | -4.2% | -7.4% | -32.0% | 33.6%
C=CCn1c(=O)c2ccccc2n2c(SCC(=O)Nc3sc(C(=O)N(CC)CC)c(C)c3C(=O)OCC)nnc12 | 3.4 | -7.0 | 9.3% | 6.8% | 0.0% | 11.7µM*
CCn1c(SCC(=O)Nc2ccc(F)cc2)nnc1C1CC1 | 19.4* | 23.5 | 14.2% | 4.8% | ? | 40.4%

Source: PubChem (National Center for Advancing Translational Sciences (NCATS))
